LASV entry inh: inhibitors of Lassa virus binding or cell entry; Lassa virus pseudotype entry inhibition, cell reporter; Potency, µM (titrated, usually from 37.9 µM), without a hit: at the highest dose activity change, negative = inhibition, actives largely listed as inhibitors; hit rate 1.2% among 300,000; calls by dose curve; tested in HEK293 cells; note: potency is the fitted concentration of half-maximal effect; % is set by controls: 0 for no effect and ±100 for the full control effect; nearly all actives have a fitted effect of over 50% in size
Shiga toxin inh: blocks Shiga toxin action in Vero cells | Vero cells, Shiga toxin protein synthesis inhibition reporter | inhibition, % at 38.7 µM | hit rate 9.2% among 290,000; in the data active = inhibition mostly above about 28%, no sharp cut-off; inactive = mostly below about 43%; note: 0% is about no effect
Marburg entry inh: Marburg virus entry inhibition; Marburg virus pseudotyped entry inhibition, cell reporter; hit rate 1.8% among 300,000; Potency, µM (highest dose often 37.8 µM), for the others: at the highest dose activity change, negative = inhibition, most hits filed as inhibitors; AID 540276; calls by dose curve; tested in HEK293 cells; note: potency is the fitted concentration of half-maximal effect; % is set by controls: 0 for no effect and ±100 for the full control effect
CHX counter: counter-screen for Shiga toxin inhibitors: cycloheximide protein synthesis inhibition | cell reporter, cycloheximide protein synthesis inhibition counterscreen | max response, % | hit rate 12% among 300,000 | AID 2314; in the data active = max response mostly above about 13%, no sharp cut-off; inactive = mostly below about 14%; note: read at 38.3 µM for the half of the compounds with a filed dose; 0% is about no effect
HCV inh: inhibitors of hepatitis C virus infection; Huh7.5.1 HCVcc-Cre infection, luciferase reporter, 44 h; Potency, µM (series often up to 41.8 µM), inactives show top-dose activity change, negative = inhibition, hits mostly inhibitors; hit rate 3.4% among 340,000; AID 651820; active = well fitted inhibition curve with a large enough effect; inconclusive = small, poorly fitted or top-dose-only effect, or another doubt; inactive = no such curve, though single readings can be large or run the other way; note: potency is the fitted concentration of half-maximal effect; % is set by controls: 0 for no effect and ±100 for the full control effect
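Cells (1,000/well) were plated 4 h before compound, then infected with HCVcc-Cre virus (~0.5 moi). After 44 h further culture, infection was read as luciferase luminescence following a 15 min substrate incubation at room temperature.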
FMDV inh: blocks foot and mouth disease virus | hit rate 1.2% among 410,000 | Potency, µM (top dose mostly 57.9 µM), for inactives: top-dose activity change, negative = inhibition, hits mostly inhibitors | FMDV antiviral cell-based qHTS | AID 1159524; calls by dose curve; tested in HEK293T cells; note: read-out not given here; potency is the fitted concentration of half-maximal effect; % is set by controls: 0 for no effect and ±100 for the full control effect; nearly all actives have a fitted effect of over 45% in size
* hit, by the source's call; i = inactive; u = inconclusive; x = no result given; + = active, no number; [ ] = dose if it differs, or a comment. Rows were chosen to be rich in hits. Some 13% of all compounds tested hit in one or more screens of this group.

SMILES	LASV entry inh	Shiga toxin inh	Marburg entry inh	CHX counter	HCV inh	FMDV inh
Fc1ccc(/C=N/NC2=Nc3cccc4cccc2c34)cc1	u	81*	u	43*	u	-8%
Cn1nccc1C(=O)NC(=S)Nc1sc2c(c1C#N)CCCCC2	u	34	15%	17	7%	36%
Cc1cccc(-n2c(C)cc(/C=N/NC(=O)c3cccc([N+](=O)[O-])c3C)c2C)c1	u	22	u	1	u	-24%
CCN1CCN(C(=O)/C=C/c2ccc(C)o2)CC1	6%	-8	-4%	7	18%	-20%
COc1ccc(-c2nc(CSCC(=O)N3CCN(c4ccccc4F)CC3)c(C)o2)cc1	-28%[46.1 µM]	x	u	x	x	32µM*
C=CCOc1c(OC)cc(Cl)cc1C1NC(=O)NC(C)=C1C(C)=O (centres undefined)	4%	5	7%	-1	8%	2%
Cc1cc(/C=C(\C#N)C(=O)Nc2ccccc2F)c(C)[nH]1	u	64*	u	46*	u	51%
Cc1cccc(C)c1OCC(=O)Nc1ccccc1N1CCCCC1	x	10	x	-1	u	-29%
CCC(CO)Oc1cc(NC(=O)c2ccc([N+](=O)[O-])cc2)c2ncn(C(C)C)c2c1 (centres undefined)	x	x	x	x	-21%	-23%
COc1ccc(Br)cc1S(=O)(=O)N1CCCC1	13%	54*	3%	30*	-23%	-16%
O=C(NC1CCCC1)c1cn(C2CCCN(Cc3ccc4c(c3)OCCO4)C2)nn1 (centres undefined)	x	x	x	x	x	7%
Cc1ccc(NC(=O)CSc2ncccn2)cc1F	x	64*	x	46*	4%	43%
Cc1ccccc1C(=O)Nc1sc2c(c1C(=O)NCc1ccco1)CCC(C(C)(C)C)C2 (centres undefined)	16%[46.1 µM]	x	-20%[46.1 µM]	x	x	-13%
COc1ccc(C2CC(c3ccccc3)=NN2c2ccc(N)cc2)cc1 (centres undefined)	u	44*	u	39*	-11%	40µM*
O=c1c2ccccc2nnn1CSc1nnc(-c2cccs2)n1Cc1ccccc1	u	-30	0.82µM*	-3	u	u
CC(C)C(NCc1c(Cl)cccc1Cl)C(=O)O (centres undefined)	-5%	-6	2%	-4	-13%	11%
S=C(NCc1ccccn1)Nc1ccccc1Cl	23%	13	30%	27	7%	40%
N#CCCn1cc(C=O)c(-c2cccs2)n1	-26%	-37	-8%[46.1 µM]	-1	11%	-13%
CC(C)N(C(=O)[C@H]1CC(CC(=O)NCCN2CCOCC2)C(=O)N2CCc3c([nH]c4ccccc34)[C@]12C)C(C)C (some centres undefined)	x	x	x	x	u	-25%
O=C(NCCc1ccccc1)c1ccc2c(c1)CCN2S(=O)(=O)c1ccc(Br)cc1	-13%[46.1 µM]	x	u	x	x	-7%
COc1ccc(-n2c(SCC(=O)/C(C#N)=C(\C)N)nc3ccccc3c2=O)cc1OC	x	-3	x	-1	11%	-8%
CCOC(=O)C1C(=O)C=C(c2ccc(C)cc2)CC1c1ccccc1 (centres undefined)	16µM*	7	20%[46.1 µM]	7	-5%	-5%
CCCc1cc(C(=O)OC)c2ccccc2n1	-10%	11	-3%	-2	6%	-10%
c1ccc2sc(SCc3ccc(-c4nnco4)cc3)nc2c1	11µM*	73*	u	38*	u	1%
O=C(Nc1nc2ccccc2[nH]1)c1ccc(Cl)c(S(=O)(=O)N2CCCC2)c1	u	71	u	33*	22µM*	u
SMILES	LASV entry inh	Shiga toxin inh	Marburg entry inh	CHX counter	HCV inh	FMDV inh
NC(=O)Cn1c(=O)n(Cc2ccco2)c(=O)c2c3c(sc21)CCCCC3	-1%	11	-8%	-2	6%	-23%
O=C(CN(C(=O)c1csnn1)c1ccccc1Cl)NCCc1ccccc1	18%[46.1 µM]	4	-2%[46.1 µM]	-5	-7%	8%
O=C(CSc1nnc(-c2ccccc2Cl)n1Cc1ccco1)Nc1ccc2c(c1)OCCO2	-24%	4	u	13*	-26%	-18%
CCCCCC(=O)N/N=C(\C)c1ccccn1	u	18	7.1µM*	5	u	26%
Cc1cccc(-c2cc3nc(-c4ccccc4)cc(=O)n3[nH]2)c1	u	49	u	21*	-28%	23%
CC[N+](CC)(CC)CC(=O)Nc1c(C)cccc1C	-23%	x	1%	x	5%	-15%
CC(NC(=O)c1cc(COc2ccc3ncccc3c2)on1)c1ccc(F)cc1 (centres undefined)	x	7	x	5	2.2µM*	1.8µM*
CCOC(=O)C1(Cc2cccc(Cl)c2)CCCN(C(=O)c2ccoc2C)C1 (centres undefined)	u	25	4%[46.1 µM]	10	-2%	-14%
COc1ccc2[nH]c3c(N4CCc5ccccc5C4)ncnc3c2c1	u	13	0.71µM*	28*	u	25µM*
COc1ccccc1C1(CC(=O)O)CCOC(C)(C)C1 (centres undefined)	5%	13	u	-1	-3%	-6%
Cc1cc(NCCCN2CCOCC2)n2nc(C)c(-c3ccccc3)c2n1	4%	21	u	-1	-26%	-16%
CCc1cccc(CC)c1NC(=O)Cn1c(-c2ccccc2Cl)nc2ccccc21	u	37*	25%	22*	10%	49%
Cc1ccc(-c2cc(C(F)(F)F)nc(SCC(=O)c3cccc([N+](=O)[O-])c3)n2)cc1	5%	-4	-5%	-3	u	x
CCCOc1cccc(C(=O)Nc2cccc(NC(=O)c3ccco3)c2)c1	-16%	67	5%[46.1 µM]	14*	25µM*	-25%
Cc1ccc(S(=O)(=O)C2(C(=O)Nc3ccc(C(C)C)cc3)CC2)cc1	u	83*	u	50*	29%	22%
O=C1C=CC(=O)c2c(O)cccc21	x	-4	x	-4	x	1%
COc1cccc(NC(=O)Cn2c(=O)n(Cc3ccccc3)c(=O)c3c4c(sc32)CN(C(C)=O)CC4)c1	x	x	-29%[46.1 µM]	x	x	-18%
CCOC(=O)N1CCN(c2ncnc3c2[nH]c2ccc(OC)cc23)CC1	u	-7	10µM*	-2	-29%	u
N#Cc1c(NC(=O)c2cccc3ccccc23)sc2c1CCCC2	0.2µM*	x	x	x	x	x
CCOC(=O)N1C=CC(C)=C[C@@H]2[C@@H](N3C(=O)c4ccccc4C3=O)C(=O)N21	19%	-6	-5%	-3	22%	-19%
COc1ccc(OCCSc2n[nH]c(N)n2)cc1	10%	49	0%[46.1 µM]	31*	-8%	20%
O=C(Nc1ccno1)Nc1ccc(Cl)cc1Cl	-7%	6	-4%	11*	u	-8%
CCc1ccc(NC(=S)N(Cc2cccc(Br)c2)CC2CCC(C(=O)O)CC2)cc1 (centres undefined)	-24%	33	-4%	21	6%	17%
Nc1ccn(Cc2cccc(F)c2)n1	x	11	x	-5	16%	3%
O=C1CCCN1CC(O)CS(=O)(=O)c1ccc(Cl)cc1 (centres undefined)	1%	3	12%	0	14%	12%

Assay outcomes from PubChem BioAssay.
